From PubChem
KB-3-1 tox – KB-3-1 parental cell cytotoxicity. AID 1347075. 400,000 compounds, 1.4% hits. Potency, µM (highest dose often 46.1 µM), actives largely listed as cytotoxic. KB-3-1 viability, CellTiter-Glo ATP luminescence, 72 h; note: nearly all actives have a fitted effect of over 60% in size
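72 h, 37 °C compound treatment of KB-3-1 parental cells; CellTiter-Glo added, 10 min, luminescence read. Data corrected against DMSO-only plates and normalized before curve fitting.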
DT40 TDP1 no CPT – qHTS for Inhibitors of human tyrosyl-DNA phosphodiesterase 1 (TDP1): qHTS in cells in absence of CPT; AID 686978, 2013; DT40 Tdp1-/- hTDP1 cells, no CPT, ATP luminescence, 48 h; 420,000 compounds, 15% hits; Potency, µM (doses to about 46.2 µM), inactives show top-dose activity change, negative = growth inhibition, most hits filed as inhibitors; note: nearly all actives have a fitted effect of over 55% in size
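Chicken DT40 Tdp1-/- cells complemented with human TDP1, screened without camptothecin (DMSO vehicle only), 400 cells/well. Compounds pin-transferred, cells incubated at 37 °C for at least 48 hr. Growth read as ATP-dependent luminescence (CellTiter-Glo, 30 min at RT).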
DT40 TDP1 CPT – growth inhibition of DT40 Tdp1-/-;hTDP1 cells with camptothecin (screen for TDP1 inhibitors); AID 686979; Potency, µM (highest dose often 46.2 µM), for the others: top-dose activity change, negative = growth inhibition, most hits filed as inhibitors; chicken DT40 Tdp1-/-;hTDP1 cells + 20 nM CPT, ATP luminescence, 48 h; 420,000 compounds, 12% hits; note: nearly all actives have a fitted effect of over 55% in size
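Chicken DT40 Tdp1-/- cells complemented with human TDP1, 400 cells/well, exposed to compounds plus 20 nM camptothecin for at least 48 h at 37 C; viability read as ATP content by CellTiter-Glo luminescence.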
HT1080NT lethal – kills 2HG-producing HT-1080-NT fibrosarcoma cells | HT-1080-NT fibrosarcoma viability, CellTiter-Glo ATP luminescence, 48 h | Potency, µM (titrated, usually from 46.1 µM), without a hit: at the top dose activity, negative = less viability, hits mostly cytotoxic | 360,000 compounds, 1.6% hits;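 note: NT is the 2HG producing partner of a matched IDH1 knockdown line; 0% = DMSO-treated cells and -100% = media-only wells without cells; nearly all actives have a fitted effect of over 55% in size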
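Viability of the 2HG-overproducing fibrosarcoma line after 48 hours of compound exposure at 37 degrees C was determined by luminescence with CellTiter-Glo, and concentration-effect curves were then fitted and categorized.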
KB-V1 MDR tox – kills drug-selected multidrug resistant KB-V1 cells; KB-V1 MDR cells viability, CellTiter-Glo, 72 h; Potency, µM (doses to about 46.1 µM), hits mostly cytotoxic; 400,000 compounds, 3.4% hits; AID 1347076; note: nearly all actives have a fitted effect of over 60% in size
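In this primary screen, KB-V1 cells overexpressing P-gp are incubated with library compounds (lowest to highest concentration) for 72 h at 37 degrees C before a luminescent ATP viability read.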
HT1080 IDH1KD tx – kills HT-1080 cells with IDH1 knockdown | 360,000 compounds, 2% hits | HT-1080 IDH1 knockdown viability, ATP luminescence, 48 h | Potency, µM (doses to about 46.1 µM), for inactives: at the top dose activity, negative = toxicity, usual class: cytotoxic | AID 686971;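 note: 0% = DMSO wells and -100% = cell-free medium wells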
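HT-1080-IDH1KD cells (IDH1 knocked down), 750/well in RPMI with 5% FBS, treated with compound 48 h at 37 degrees C. Viability by CellTiter-Glo luminescence, normalised to DMSO and no-cell wells; concentration-response curves classed.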
Starred values were filed as active, the others as inactive; i = inactive; ? = inconclusive; . = not tested or not shown; [ ] = remark or other dose. The list is not random: actives were taken first. Their share in the collection is about 19%. Calls come from the whole dose curve; as a rule, active = well fitted curve in the direction sought with a large enough effect; inconclusive = small, poorly fitted or top-dose-only effect, or another doubt; inactive = no such curve, though single readings can be large; an effect the other way counts as inactive or inconclusive. Unless noted, % is set by controls: 0 for no effect and ±100 for the full control effect; potency is the fitted concentration of half-maximal effect.

SMILES	KB-3-1 tox	DT40 TDP1 no CPT	DT40 TDP1 CPT	HT1080NT lethal	KB-V1 MDR tox	HT1080 IDH1KD tx
COc1ccccc1Oc1coc2cc(OC(=O)N3CCOCC3)ccc2c1=O	?	-8%	?	3%	23µM*	4%
CCCCNC(=O)C1(C)CCN1C(=O)c1cccc2c1OCCO2 (stereo not drawn)	i	-8%	0%	5%	i	26%
CCc1nc2c(OCCc3cccc(OC)c3)cccn2c1N(C=O)Cc1ccccc1	i	?	?	-5%	i	-15%
CCOC(=O)c1ccc(NC(=O)CC2Nc3cc(C)c(C)cc3NC2=O)cc1 (stereo not drawn)	i	?	?	.	i	.
CC(NC(=O)c1ccco1)C(c1cccs1)N1CCN(c2ccc(F)cc2)CC1 (stereo not drawn)	i	23µM*	18µM*	-11%	i	?
COc1ccc(C(C)(O)c2nc(-c3cccs3)cs2)cc1 (stereo not drawn)	?	?	?	-23%	?	?
COc1ccc(S(=O)(=O)NCC(c2cccnc2)N2CCN(c3ccc(F)cc3)CC2)cc1C (stereo not drawn)	?	16µM*	15µM*	-16%	i	-16%
O=S(=O)(c1cc(C(F)(F)F)ccc1Cl)N1CCN(c2ncnc3ccccc23)CC1	?	2.1µM*	2.1µM*	?	?	-21%
CCN(C(=O)c1ccc(C(C)(C)C)cc1)c1nnc(Cn2nnc3ccccc32)s1	i	8.2µM*	7.3µM*	?	i	?
CCCCCNC(=O)c1ccc2c(=O)n(CCc3ccccc3)c(=O)[nH]c2c1	i	-14%	-12%	.	i	.
Cc1cccc(COc2ncnc3nc[nH]c23)c1	i	13µM*	?	-15%	i	-3%
COc1ccc2c(c1)CC/C(=C\c1ccc(OC)c(Cn3cccn3)c1)C2=O	?	26µM*	18µM*	-1%	i	-9%
C#Cc1ccc(NC(=O)C2(C)CCN2C(=O)C2(c3ccccc3)CC2)cc1 (stereo not drawn)	i	?	?	-5%	i	?
C=CCN1C(=O)C(O)(CC(=O)c2ccc(OC)cc2OC)c2cc(Br)ccc21 (stereo not drawn)	i	?	?	-15%	?	-6%
Cn1ccc2c(N(Cc3ccccc3)Cc3ccccc3)cc3c(c21)C1CCC3C1 (stereo not drawn)	i	18µM*	18µM*	3%	i	-9%
COc1cccc(C(=O)OC(C)C(=O)Nc2ccc3c(c2)OCO3)c1 (stereo not drawn)	i	8.2µM*	13µM*	-8%	i	-5%
COc1ccc(F)c(CN2CCOc3ccc(CN4CCC(O)(c5cccnc5)CC4)cc3C2)c1	.	?	-7%[9.04 µM]	.	.	.
CC(C)COc1ccc(CC(=O)NO)cc1	i	?	8.9µM*	.	i	.
CCCCc1c(C)c(C#N)c2[nH]c3ccccc3n2c1=O	?	16µM*	23µM*	-5%	?	-7%
CCOc1ccc(C(=O)NCCc2csc(-c3ccc(C(F)(F)F)cc3)n2)cc1OCC	.	15µM*	?	.	.	.
Cc1cc(C)nc(NN2C(=O)/C(=C/c3ccc(O)cc3)SC2=S)n1	i	?	?	0%	i	1%
O=C(CN1CCN(C(=O)c2ccco2)CC1)Nc1cc(S(=O)(=O)N2CCCC2)ccc1Cl	i	6.5µM*	?	-3%	?	-8%
COc1cccc(NC(=O)NNC(=O)c2ccc3c(c2)NC(=O)C(C)(C)O3)c1	i	-7%	-5%	-2%	i	-3%
Cc1cnc(NC(=O)c2ccc(F)c(S(=O)(=O)N3CCOCC3)c2)s1	i	?	?	11%	18µM*	4%
